Bioassay records deposited in PubChem BioAssay by National Center for Advancing Translational Sciences (NCATS).
HT1080NT lethal – qHTS for induction of synthetic lethality in tumor cells producing 2HG: qHTS for the HT-1080-NT fibrosarcoma cell line. HT-1080-NT fibrosarcoma viability, CellTiter-Glo ATP luminescence, 48 h. Potency, µM (series often up to 46.1 µM), hits mostly cytotoxic. 360,000 compounds, 1.6% hits;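 also: NT is the 2HG producing partner of a matched IDH1 knockdown line; nearly all actives have a fitted effect of over 55% in size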
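HT-1080-NT; 750 cells/well; 5% FBS RPMI; 48 h compound, 37 degrees C; CellTiter-Glo luminescence; curve fitting and curve-class assignment.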
HT1080 IDH1KD tx – qHTS for induction of synthetic lethality in tumor cells producing 2HG: qHTS for the HT-1080-IDH1KD cell line. HT-1080 IDH1 knockdown viability, ATP luminescence, 48 h. Potency, µM (doses to about 46.1 µM), hits mostly cytotoxic. 360,000 compounds, 2% hits. AID 686971, 2013
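Cytotoxicity counter-line: IDH1KD HT-1080, 48 h, CellTiter-Glo. Curves classed by r2, magnitude and activity.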
KB-V1 MDR tox – qHTS assay for MDR1-selective chemotherapeutics: Primary screen using the drug-selected MDR subline cells KB-V1 | 400,000 compounds, 3.4% hits | Potency, µM (highest dose often 46.1 µM), usual class: cytotoxic | KB-V1 MDR cells viability, CellTiter-Glo, 72 h; also: nearly all actives have a fitted effect of over 60% in size
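qHTS viability screen in drug-selected KB-V1 MDR cells: 72 h compound treatment at 37 degrees C, ATP luminescence end point.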
KB-3-1 cytotox – qHTS assay for MDR1-selective chemotherapeutics: Primary screen using the parental adenocarcinoma cell KB-3-1; KB-3-1 viability, CellTiter-Glo ATP luminescence, 72 h; Potency, µM (series often up to 46.1 µM), hits mostly cytotoxic; 400,000 compounds, 1.4% hits; AID 1347075, 2019; also: nearly all actives have a fitted effect of over 60% in size
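KB-3-1 cells, DMEM (no phenol red) + 10% FBS; compound by pin transfer, 72 h, 37 °C. Readout: CellTiter-Glo luminescence after 10 min. Data normalized, curve-fitted.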
SW480 rerep – A quantitative high throughput screen for small molecules that induce DNA re-replication in SW480 colon adenocarcinoma cells | SW480 DNA re-replication, Hoechst DNA content imaging, 48 h | Potency, µM (titrated, usually from 46.1 µM), actives largely listed as activators | 340,000 compounds, 1.8% hits | AID 624297, 2012; also: nearly all actives have a fitted effect of over 55% in size
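Cells (250 per well) received 23 nL compound or DMSO by pin tool and were kept 48 hr at 37 C, 5% CO2. Nuclei were then stained with Hoechst for 40 min and scanned for DNA content.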
MCF10A rerep – A quantitative high throughput screen for small molecules that induce DNA re-replication in MCF 10a normal breast cells | Potency, µM (titrated, usually from 46.1 µM), usual class: activators | 350,000 compounds, 2.9% hits | MCF 10A DNA re-replication, Hoechst nuclear intensity, 48 h; also: nearly all actives have a fitted effect of over 50% in size
Hits are given with their value; i = inactive; ? = inconclusive; nt = not tested or not shown; ! = not active in a repeat. Sampled rows, rich in hits. Any-hit rate of the full collection: about 7.9%. Calls follow the shape of the dose curve; as a rule, active = well fitted curve in the direction sought with a large enough effect; inconclusive = small, poorly fitted or top-dose-only effect, or another doubt; inactive = no such curve, though single readings can be large; an effect the other way counts as inactive or inconclusive.

SMILES	HT1080NT lethal	HT1080 IDH1KD tx	KB-V1 MDR tox	KB-3-1 cytotox	SW480 rerep	MCF10A rerep
O=c1c2c3c(sc2ncn1-n1cccc1)CCCCC3	i	i	?	i	i	i
CCN(Cc1ccccc1)S(=O)(=O)CCNC(=O)c1ccccc1	i	i	20.6µM	i	i	i
COc1ccc(CCNC(=O)CCc2c(C)nc3cc(-c4ccccc4)nn3c2C)cc1OC	nt	nt	i	i	nt	nt
Cc1ccc(Cl)c(NC(=O)CCl)c1Cl	i	i	i	23µM	i	i
N=c1n(CCN2CCCCC2)c2ccccc2n1CC(=O)c1cccs1	?	?	i	?	8.2µM	?
CCCCCn1c(=N)c(S(=O)(=O)c2ccccc2)cc2c(=O)n3ccccc3nc21	nt	nt	?	i	nt	nt
O=C(N/N=C/C=C\c1ccccc1[N+](=O)[O-])c1ccco1	i	i	i	i	26µM	?
COc1ccc(-c2sc3cc4c(cc3c2-c2ccc(OCCN3CCCCC3)cc2)OCO4)cc1	i	i	i	i	i	?
CCOc1ccc(S(=O)(=O)c2cc3cccc(OCC)c3oc2=O)cc1	nt	nt	i	i	nt	nt
CCOC(=O)[C@]12CCC=C1N(Cc1ccco1)C(=O)[C@H](CC(=O)NCc1ccc(OC)c(OC)c1)C2	i	i	i	i	nt	nt
COc1ccc(N2CC(NC(=O)N3CCN(C(=O)c4ccco4)CC3)CC2=O)cc1OC (stereo not given)	i	i	i	i	i	i
O=C(Nc1ccc(C(=O)NC2CCCCC2)cc1)c1cccnc1	?	18.4µM	i	i	i	i
C=C1C=C(C(F)F)n2ncc(C(=O)Nc3ccc(Br)cc3C(F)(F)F)c2N1	nt	nt	i	i	nt	nt
N#Cc1c(NC(=O)CCN2C(=O)c3ccccc3C2=O)oc(-c2ccccc2)c1-c1ccccc1	i	i	i	i	i	i
Cn1c(=O)oc2cc(S(=O)(=O)N3CCC(C(=O)N4CCN(c5cccc(Cl)c5)CC4)CC3)ccc21	nt	nt	i	i	nt	nt
COc1ccc(N2CCCC2)c(NC(=O)c2ccc(Br)o2)c1	i	i	i	i	i	i
Cc1ccccc1NC(=O)C(=Cc1ccc(C(=O)O)cc1)C(=O)Nc1ccccc1C	6.5µM	4.6µM	?	?	?	13µM
CCn1nnc2cc(C(=O)N3CCC(C(=O)OC)CC3)ccc21	i	i	?	i	i	i
CCOc1ccccc1NC(=O)C1CCCN(S(=O)(=O)c2ccc3c(c2)C(C)(C)C(=O)N3C)C1 (stereo not given)	i	i	i	?	i	i
COc1ccc2c(c1)N(C[C@H](C)CN(C)C)c1ccccc1S2	23.1µM	20.6µM	?	i	?	i
COc1cc(/C=C2\SC(N3CCc4ccccc4C3)=NC2=O)cc(OC)c1OC	i	i	2.3µM	?	i	?
O=C1/C(=C/c2ccc(C(=O)O)cc2)CCC/C1=C\c1ccc(C(=O)O)cc1	i	i	i	i	i	i
CC(=O)Nc1ccccc1OCC(=O)c1cc(C)n(Cc2cccs2)c1C	i	2.59µM	?	4.61µM	i	i
Cc1ccc(-n2ncc3c(SCC(N)=O)ncnc32)cc1C	i	i	i	i	i	i
O=C1C[C@H]2C=CCc3cccc(c32)CN1Cc1ccc(Br)cc1	nt	nt	?	i	nt	nt
SMILES	HT1080NT lethal	HT1080 IDH1KD tx	KB-V1 MDR tox	KB-3-1 cytotox	SW480 rerep	MCF10A rerep
COc1ccc(-c2nc(NC(=O)C3CC(=O)N(c4ccc5c(c4)OCCO5)C3)sc2C)cc1 (stereo not given)	?	?	?	13µM!	4.1µM	3.3µM
COc1ccc(NC(=O)c2ccc(CN3CCN(c4ccccc4)CC3)cc2)cc1OC	?	?	16.4µM	?	i	i
CCCOc1ccc(OCCNC2CCCC2)cc1	i	i	23.1µM	i	i	?
CCn1c(CN2CCCCC2)nc2cc(NC(=O)c3ccc([N+](=O)[O-])cc3)ccc21	nt	nt	6.51µM	i	nt	nt
COc1ccc(OCc2cc(=O)c3ccc4c(c3o2)C=CC(C)(C)O4)cc1OC	i	i	i	i	i	i
Cc1ccc(-c2nnn(CC(=O)N(c3ccccc3)C(C(=O)NCC3CCCO3)c3ccc(Cl)cc3)n2)cc1 (stereo not given)	i	i	i	i	i	18µM
CS(=O)(=O)c1ccc(C(=O)OCc2nnc(-c3ccccc3)o2)cc1[N+](=O)[O-]	7.3µM	4.1µM	?	i	?	?
CC(C)OC(=O)CSc1nnc(-c2cccnc2)n1Cc1ccccc1	i	i	21µM	i	i	i
COc1ccccc1CNC(=O)C1(c2cccs2)CCOCC1	nt	nt	i	i	nt	nt
COc1ccc2nc(N3CCC(C)CC3)c(C#N)cc2c1	i	i	i	i	20.6µM	5.8µM
C/C(N)=C(/C#N)C(=O)CSc1nnc(COc2cc(C)ccc2C)o1	i	i	i	i	i	18µM
